# Assay outcomes (PubChem)
# A selection: hits, their analogues and other compounds. The true share with any hit is near 7.8%.
# Marburg entry inh: qHTS for inhibitors of binding or entry into cells for Marburg Virus; 300,000 tested, 1.8% active; Potency, µM (series often up to 37.8 µM), for the others: top-dose activity change, negative = inhibition, hits mostly inhibitors; Marburg virus pseudotyped entry inhibition, cell reporter; AID 540276, 2011; calls by dose curve; tested in HEK293 cells; also: potency is read from the fitted curve at half-maximal effect
# VACV mCherry inh: qHTS for Stage-Specific Inhibitors of Vaccinia Orthopoxvirus: mCherry Reporter Primary qHTS | Vaccinia virus mCherry reporter infection, fluorescence | Potency, µM (doses to about 36.5 µM), for the others: at the highest dose activity change, negative = inhibition, most hits filed as inhibitors | 310,000 tested, 0.63% active | AID 720579, 2013; calls by dose curve; tested in A549 cells; also: potency is read from the fitted curve at half-maximal effect; nearly all actives have a fitted effect of over 35% in size
# HCV inh: qHTS Assay for Inhibitors of Hepatitis C Virus (HCV). Huh7.5.1 HCVcc-Cre infection, luciferase reporter, 44 h. Potency, µM (top dose mostly 41.8 µM), without a hit: at the highest dose activity change, negative = inhibition, hits mostly inhibitors. 340,000 tested, 3.4% active; active = well fitted inhibition curve with a large enough effect; inconclusive = small, poorly fitted or top-dose-only effect, or another doubt; inactive = no such curve, though single readings can be large or run the other way; also: potency is read from the fitted curve at half-maximal effect
#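 Antiviral activity was scored by luciferase reporter output from cells infected with HCVcc-Cre (~0.5 moi) in presence of compound, 44 h infection period, cells seeded 1,000/well 4 h prior.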
# VACV Venus inh: qHTS for Stage-Specific Inhibitors of Vaccinia Orthopoxvirus: Venus Reporter Primary qHTS. Vaccinia virus Venus reporter expression, fluorescence. Potency, µM (doses to about 36.5 µM), for inactives: top-dose activity change, negative = inhibition, usual class: inhibitors. 330,000 tested, 0.46% active; calls by dose curve; tested in A549 cells; also: potency is read from the fitted curve at half-maximal effect; nearly all actives have a fitted effect of over 30% in size
# Lassa entry inh: qHTS for Inhibitors of binding or entry into cells for Lassa Virus; Potency, µM (titrated, usually from 37.9 µM), inactives show at the highest dose activity change, negative = inhibition, actives largely listed as inhibitors; 300,000 tested, 1.2% active; AID 540256, 2011; Lassa virus pseudotype entry inhibition, cell reporter; calls by dose curve; tested in HEK293 cells; also: potency is read from the fitted curve at half-maximal effect; nearly all actives have a fitted effect of over 50% in size
# HCMV inh: qHTS Assay for inhibitors of the human cytomegalovirus (HCMV) | HFF cells, HCMV-luciferase reporter, 72 h; stronger effect = lower value | activity change, negative = inhibition, % at 57.5 µM | 410,000 tested, 4.5% active | AID 1259415, 2018; in the data active = activity change below about -60%; inconclusive = no clear call, values can overlap the other calls; inactive = above about -39%
#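 HFF cells seeded 16 h at 37C, treated with compounds, infected with luciferase-reporter HCMV at MOI 1 PFU/cell; luciferase read at 72 h post infection, normalized to buffer-only and Salinomycin controls.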
# * = called active by the depositor; i = inactive; ? = inconclusive; . = no result shown; [ ] = dose if it differs, or a comment. % is scaled to controls: 0 for no effect and ±100 for the full control effect.
SMILES,Marburg entry inh,VACV mCherry inh,HCV inh,VACV Venus inh,Lassa entry inh,HCMV inh
CCCCN(C)CCNC(=O)C1CCN(c2nc3ccc(CC)cc3s2)CC1,?,-6%,.,-10%,26%[46.1 µM],-98*
Cc1cc(Nc2ccccc2Cl)n2nc(-c3ccco3)nc2n1,.,-12%,.,-13%,1%[46.1 µM],-72*
O=S(=O)(/C=C/c1ccccc1)N1CCC(n2c(C3CCCO3)nc3cccnc32)CC1 (centres undefined),.,1%,.,11%,.,.
CCOc1ccc(/C=N/Nc2ccc(C(F)(F)F)cc2[N+](=O)[O-])cc1O,?,i,?,-13%,?,-13
CCOC(=O)c1[nH]c2ccc(OC)cc2c1NC(=O)c1ccc2c(c1)OCO2,0%,.,?,.,-18%,11
COc1ccc(OC(=O)c2nc(SCc3ccccc3C)ncc2Cl)cc1,?,1%,.,9%,16%[46.1 µM],1
CC(C)c1ccc(NS(=O)(=O)c2ccc3nc(-c4ccccc4)[nH]c3c2)cc1,?,-17%,.,-22%,?,-8
COCC1CCCN(c2nc(CN3CCN(C(=O)c4ccco4)CC3)nc3ccccc23)C1 (centres undefined),.,-10%,.,-1%,.,.
CCCSc1nc2c(cnn2-c2ccccc2)c(=O)n1N,?,i[7.34 µM],-14%,-5%[7.34 µM],8.9µM*,73
Cc1ccc(OCC(=O)Nc2ccc3c(c2)nc(CCNC(=O)c2ccco2)n3C)cc1,?,-12%,.,-19%,4%[46.1 µM],-8
CCOC(=O)c1c(C)n(C)c2ccc(OCC(O)Cn3c(C)nc4ccccc43)cc12 (centres undefined),?,.,10µM*,.,?,-60*
COc1ccc(-c2nc(C#N)c(N3CCc4ccccc4C3)o2)cc1OC,?,.,11µM*,.,?,-9
CN(C(=O)/C=C/c1ccc([N+](=O)[O-])s1)c1ccccc1,.,.,22µM*,.,.,?
O=C(Nc1cc2c3c(c1)CC(=O)N3CCC2)c1ccccc1Br,2%,-6%,10µM*,-26%,-4%,-11
O=C(c1ccc(CSc2nc3ccncc3n2Cc2ccc(F)cc2)cc1)N1CCCCCC1,-20%[46.1 µM],-22%,.,-17%,-21%[46.1 µM],-22
Fc1ccc(-c2ncn(C3CCNCC3)c2-c2ccnc(Oc3ccc(F)c(F)c3)n2)cc1,.,.,.,.,22µM*,.
Nc1cccc2c1Cc1cc([N+](=O)[O-])ccc1-2,4%,-8%,-16%,10%,25%,-101*
COCCn1c(SCC(=O)Nc2nc(C)c(Cl)cc2Cl)nc2ccccc21,?,-14%,-22%,-8%,23µM*,?
CCN(CC(=O)Nc1c(F)cccc1F)C(=O)c1ccc(OC)c(S(=O)(=O)NC2CCCC2)c1,.,-10%,.,-12%,.,-72*
Cc1ccc2cccc(NC(=O)c3ccc(-c4ccc(Cl)cc4Cl)o3)c2n1,2%[46.1 µM],-13%,.,-10%,2%[46.1 µM],5
CCCC(=O)N1CCN(c2ccc(NC(=O)c3cc4ccccc4o3)cc2Cl)CC1,?,.,2.2µM*,10µM*,16µM*,-103*
CC1CC(C)CN(CCCNC(=O)c2cn(C)c3ccc(S(=O)(=O)N4CCCC4)cc3c2=O)C1 (centres undefined),-4%,0%,-6%,-16%,-13%,4
CCOc1ccc(NC(=O)CC2C(=O)N(c3cccc(C)c3)C(=O)N2Cc2ccco2)cc1 (centres undefined),.,1%,.,-1%,-22%[46.1 µM],-20
COc1cc(-c2nc3cc(C)ccn3c2NC2CCCCC2)ccc1-c1ccc(C(C)=O)cc1,.,-17%,?,?,.,-94*
CCOC(=O)/C(=C/c1ccc(OC(F)F)cc1)C1=Nn2c(nnc2-c2ccc(Cl)cc2)SC1,?,?,?,11µM*,?,-98*
SMILES,Marburg entry inh,VACV mCherry inh,HCV inh,VACV Venus inh,Lassa entry inh,HCMV inh
O=C(Nc1ccc(Cl)cc1)c1ccc2oc(=O)n(Cc3ccccc3)c2c1,.,-12%,.,-11%,?,?
Cc1ccc(C(=O)Nc2ccon2)cc1S(=O)(=O)N1CCCCCC1,8%,.,?,.,1%,-101*
COc1ccc(NC(=O)C2CCCN(S(=O)(=O)c3ccc(F)cc3)C2)cc1 (centres undefined),-8%[46.1 µM],-3%,.,-10%,-21%[46.1 µM],17
Cc1ccc(NC(=O)c2ccc3c(O)c(S(=O)(=O)c4ccccc4)c(=O)[nH]c3c2)cc1Cl,.,-12%,.,-5%,8%[46.1 µM],6
CCN(CC)S(=O)(=O)c1cccc(C(=O)Nc2ccc(Cl)cn2)c1,?,.,3.5µM*,.,?,-11
CCCc1nc(SCc2cccnc2)c2c(=O)n(C)c(=O)n(C)c2n1,.,-6%,10µM*,-18%,.,-27
c1ccc(Cn2c(CN3CCCC3)nc3ccccc32)cc1,-27%,-8%,14%,-14%,20%,9
C[C@@H](C(=O)O)c1ccc(C[C@@H]2CCCC2=O)cc1,22%,.,.,.,.,.
CCOC(=O)[C@]12Cc3cc4ccccc4cc3[C@H]1N(Cc1ccccc1)C(=O)c1cc(OC)ccc12,.,?,.,?,.,-91*
CCC(=NCC1CCCO1)c1c(O)n(-c2ccccc2)c(=O)[nH]c1=O (centres undefined),16%,-9%,18%,-6%,?,-8
COc1ccc(C)cc1NS(=O)(=O)c1ccc(NC(=O)CN(c2cc([N+](=O)[O-])ccc2C)S(C)(=O)=O)cc1,3.7µM*,-30%,10µM*,?,?,-35
CCOCCn1ccc2c(OCC(=O)Nc3ccc(C(N)=O)cc3)cccc2c1=O,.,-12%,.,-2%,-7%[46.1 µM],25
Cc1cc(-c2ccnc(-n3ncc(C(=O)NCCc4cccnc4)c3C)n2)c(C)s1,.,-13%,.,-27%,.,.
NC(C(=O)O)C1ON=C(Cl)C1O (centres undefined),-2%,-8%,?,-26%,-12%,-86*
O=C(c1ccco1)N1CCN(c2cc(N3CCOCC3)c(F)cc2[N+](=O)[O-])CC1,-14%[46.1 µM],-7%,-13%,-21%,?,-103*
CCC(CC)C(=O)Nc1ccc2nc(SCC(=O)N3CCCC3)sc2c1,11%[46.1 µM],-5%,.,-3%,-3%[46.1 µM],14
OC1(c2ccc3c(c2)CN(Cc2ccccn2)CCO3)CCN(c2ccccc2F)CC1,.,i,.,-7%,.,.
COc1ccc(NC(=O)CSCC(=O)N(C)CC(=O)Nc2c(C)cccc2C)cc1,.,.,6%,.,.,-102*
CS(=O)(=O)N(CC(=O)N1CCN(Cc2ccc3c(c2)OCO3)CC1)Cc1ccc(Cl)cc1,0%,.,13µM*,.,9.2µM*,-84*
CCOC(=O)[C@]12Cc3cc(Cl)ccc3[C@H]1N(Cc1ccccc1)C(=O)c1cc(OC)ccc12,.,?,.,?,.,-106*
Cc1ccccc1CN1C[C@@H]2C[C@@H](c3cnc(N4CCOCC4)s3)N3CCC[C@@]23C1=O,.,i,?,-9%,.,-76*
